Screens from PubChem.
Luciferase inh – Photinus pyralis luciferase inhibition. purified P. pyralis luciferase, luminescence, biochemical. Potency, µM (doses to about 115 µM), hits mostly inhibitors. actives 2.5% (n = 76,000). AID 1347043; also: nearly all actives have a fitted effect of over 65% in size
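Inhibitors were tested against purified firefly luciferase in a biochemical, low-substrate format (both substrates at 10uM) and luminescence measured with a CCD imager.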
HEK cytotox – cytotoxic compounds in HEK 293 cells; AID 1345083; HEK 293 viability, ATP luminescence (CellTiter-Glo), 48-72 h; Potency, µM (series often up to 115 µM), inactives show top-dose activity change, negative = cytotoxicity, hits mostly inhibitors; actives 6.6% (n = 94,000); also: nearly all actives have a fitted effect of over 60% in size
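250 HEK 293 cells/well; compound by pintool; incubated 48 or 72 hr at 37 degree Celsius; CellTiter-Glo added, 10 min RT, luminescence imaged.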
hNpr1 antagonist – blocks ANP-stimulated signaling of human Npr1 receptor; P16066; Potency, µM (series often up to 46.3 µM), for the others: at the top dose activity change, negative = inhibition, actives largely listed as inhibitors; HEK293 hNpr1 GloSensor cGMP, ANP-stimulated luminescence; AID 1347048; actives 1.6% (n = 76,000); calls by dose curve; also: nearly all actives have a fitted effect of over 60% in size
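Compound pre-incubated 30 min at room temperature on GloSensor-loaded HEK293 cells stably carrying hNpr1 and the pGS-40F cGMP biosensor. Stimulation uses hNppA at 0.1 nM final; luminescence is taken at baseline and 20 min post-agonist.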
NIH3T3 tox – NIH 3T3 cell cytotoxicity; actives 4.3% (n = 94,000); Potency, µM (doses to about 96.7 µM), for inactives: top-dose activity change, negative = cytotoxicity, usual class: inhibitors; AID 1345082; NIH 3T3 viability, CellTiter-Glo ATP luminescence, 48-72 h; also: nearly all actives have a fitted effect of over 55% in size
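Viability of NIH 3T3 cells after 48 or 72 hr compound treatment at 37 °C was assessed by CellTiter-Glo, with luminescence imaged following a 10 min room-temperature step.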
An asterisk follows results filed as active; ! = a repeat was not active; [ ] = another dose, or the depositor's remark. Compounds with a hit are over-represented: about 11% of the library has one in this group of screens. Unless noted, calls follow the shape of the dose curve; as a rule, active = well fitted curve in the direction sought with a large enough effect; inconclusive = small, poorly fitted or top-dose-only effect, or another doubt; inactive = no such curve, though single readings can be large; an effect the other way counts as inactive or inconclusive. % is scaled to controls: 0 for no effect and ±100 for the full control effect; potency is read from the fitted curve at half-maximal effect.

CC(=O)N1CCC(N2CC[C@H](c3nnc(-c4ccco4)o3)C2)CC1 was read as Luciferase inh inactive, HEK cytotox 2.1%[172 µM], hNpr1 antagonist -3.1%[70.6 µM] and NIH3T3 tox 0.4%[174 µM].
For C[S+](=O)([O-])c1ccc(-c2cnc3[nH]cc(CC(=O)N4CCOCC4)c3c2)cc1 the results were Luciferase inh inactive, HEK cytotox -3.1%[172 µM], hNpr1 antagonist -0.1%[70.6 µM] and NIH3T3 tox 44.7µM*.
For Cn1cccc1C(=O)NC1CCCN(c2cc(-c3ccc(Cl)cc3)[nH]n2)C1 (stereo not given) the results were Luciferase inh inconclusive, HEK cytotox 39.8µM*, hNpr1 antagonist -29.6% and NIH3T3 tox 39.8µM*.
Cc1ccc2oc([C@H]3CCN(Cc4ccccn4)C3)nc2c1 was read as Luciferase inh inconclusive, HEK cytotox inconclusive, hNpr1 antagonist -16.7%[70.6 µM] and NIH3T3 tox inconclusive.
Screening Cc1cc(=O)n(CC(=O)Nc2cccc(C#N)c2)c(N2CCc3ccccc3C2)n1 returned Luciferase inh inactive, HEK cytotox inconclusive, hNpr1 antagonist -5.3% and NIH3T3 tox inconclusive.
`Cc1ccc(NC(=O)Cn2c(-c3ccccc3)nc(C)c(CCO)c2=O)cc1Cl` gave Luciferase inh inactive, HEK cytotox inconclusive, hNpr1 antagonist -15.2% and NIH3T3 tox 28.2µM*.
For Cc1nn(-c2ccccc2)c2c1C(C1CC1)N(C1CCN(C(=O)c3cccc(Cl)c3)CC1)C2=O (stereo not given) the results were HEK cytotox inconclusive and NIH3T3 tox -26.9%.
Screening COCCNc1nc2cc(C(=O)N3CC[C@H]4CNC[C@H]43)ccc2n1C returned Luciferase inh inactive, HEK cytotox 2.5%, hNpr1 antagonist 5.4% and NIH3T3 tox 2.4%.
For CCc1nc2c(c(-c3ccc(Cl)cc3)n1)CN(Cc1ccc(F)cc1)CC2 the results were Luciferase inh inactive, HEK cytotox 44.7µM*, hNpr1 antagonist 1.2% and NIH3T3 tox 22.4µM*.
Cc1ccc(-c2nnc(C3CN(C(=O)c4ccccc4F)CC34CCOCC4)o2)cc1 (stereo not given) was read as Luciferase inh inactive, HEK cytotox inconclusive, hNpr1 antagonist 5.1% and NIH3T3 tox -13.3%.
For CC(=O)Nc1nc2c(s1)C[C@@H]1[C@](C)(CO)[C@H](O)CC[C@@]1(C)[C@@H]2CC(=O)NC1CC1 the results were Luciferase inh inactive, HEK cytotox -10.8%[172 µM], hNpr1 antagonist -2.8%[70.6 µM] and NIH3T3 tox -18.4%[138 µM].
For CCOCC1(C)COc2ccc(C(=O)Nc3cccc(Cl)c3)cc2N1 (stereo not given) the results were Luciferase inh 20µM*, HEK cytotox 63.1µM*, hNpr1 antagonist inconclusive and NIH3T3 tox 39.8µM*.
Screening COc1ccc(C2Cn3cnc(C(=O)N4CCC(C(=O)Nc5ccc(C)c(C)c5)CC4)c3CO2)cc1 (stereo not given) returned Luciferase inh inactive, HEK cytotox -0.9%, hNpr1 antagonist -23.5% and NIH3T3 tox inactive.
`COc1ccc(-c2nnc([C@H]3CCN(C(=O)c4ccc(F)cc4)C3)o2)cc1` gave Luciferase inh inactive, HEK cytotox -11.9%[172 µM], hNpr1 antagonist 0.9%[70.6 µM] and NIH3T3 tox -20.9%[138 µM].
CC(=O)Nc1ccc(CNC[C@H]2Cn3cc(-c4ccc(C)cc4)nc3CO2)cc1 was read as Luciferase inh 70.8µM*, HEK cytotox inconclusive, hNpr1 antagonist 5.1%[70.6 µM] and NIH3T3 tox inconclusive.
For CCCc1noc(-c2nc(-c3ccc4c(c3)OCO4)no2)n1 the results were Luciferase inh 12.6µM*, HEK cytotox -21.3%, hNpr1 antagonist -15.8% and NIH3T3 tox -5.5%.
`Cc1ccc(-c2cn3c(n2)CO[C@@H](CNCc2ccc(-c4ccccn4)cc2)C3)cc1` gave Luciferase inh 35.5µM*, HEK cytotox 35.5µM*, hNpr1 antagonist inconclusive and NIH3T3 tox 39.8µM*.
